Source: PubChem (National Center for Advancing Translational Sciences (NCATS))
KDM5B inh: blocks human KDM5B histone demethylase activity; KDM5B demethylase, FDH-coupled NADH fluorescence (FDH is formaldehyde dehydrogenase); Potency, µM (top dose mostly 57.7 µM), usual class: inhibitors; 2.6% of 220,000 active; further: nearly all actives have a fitted effect of over 70% in size
Target sequence (Q9UGL1 whole entry, looked up): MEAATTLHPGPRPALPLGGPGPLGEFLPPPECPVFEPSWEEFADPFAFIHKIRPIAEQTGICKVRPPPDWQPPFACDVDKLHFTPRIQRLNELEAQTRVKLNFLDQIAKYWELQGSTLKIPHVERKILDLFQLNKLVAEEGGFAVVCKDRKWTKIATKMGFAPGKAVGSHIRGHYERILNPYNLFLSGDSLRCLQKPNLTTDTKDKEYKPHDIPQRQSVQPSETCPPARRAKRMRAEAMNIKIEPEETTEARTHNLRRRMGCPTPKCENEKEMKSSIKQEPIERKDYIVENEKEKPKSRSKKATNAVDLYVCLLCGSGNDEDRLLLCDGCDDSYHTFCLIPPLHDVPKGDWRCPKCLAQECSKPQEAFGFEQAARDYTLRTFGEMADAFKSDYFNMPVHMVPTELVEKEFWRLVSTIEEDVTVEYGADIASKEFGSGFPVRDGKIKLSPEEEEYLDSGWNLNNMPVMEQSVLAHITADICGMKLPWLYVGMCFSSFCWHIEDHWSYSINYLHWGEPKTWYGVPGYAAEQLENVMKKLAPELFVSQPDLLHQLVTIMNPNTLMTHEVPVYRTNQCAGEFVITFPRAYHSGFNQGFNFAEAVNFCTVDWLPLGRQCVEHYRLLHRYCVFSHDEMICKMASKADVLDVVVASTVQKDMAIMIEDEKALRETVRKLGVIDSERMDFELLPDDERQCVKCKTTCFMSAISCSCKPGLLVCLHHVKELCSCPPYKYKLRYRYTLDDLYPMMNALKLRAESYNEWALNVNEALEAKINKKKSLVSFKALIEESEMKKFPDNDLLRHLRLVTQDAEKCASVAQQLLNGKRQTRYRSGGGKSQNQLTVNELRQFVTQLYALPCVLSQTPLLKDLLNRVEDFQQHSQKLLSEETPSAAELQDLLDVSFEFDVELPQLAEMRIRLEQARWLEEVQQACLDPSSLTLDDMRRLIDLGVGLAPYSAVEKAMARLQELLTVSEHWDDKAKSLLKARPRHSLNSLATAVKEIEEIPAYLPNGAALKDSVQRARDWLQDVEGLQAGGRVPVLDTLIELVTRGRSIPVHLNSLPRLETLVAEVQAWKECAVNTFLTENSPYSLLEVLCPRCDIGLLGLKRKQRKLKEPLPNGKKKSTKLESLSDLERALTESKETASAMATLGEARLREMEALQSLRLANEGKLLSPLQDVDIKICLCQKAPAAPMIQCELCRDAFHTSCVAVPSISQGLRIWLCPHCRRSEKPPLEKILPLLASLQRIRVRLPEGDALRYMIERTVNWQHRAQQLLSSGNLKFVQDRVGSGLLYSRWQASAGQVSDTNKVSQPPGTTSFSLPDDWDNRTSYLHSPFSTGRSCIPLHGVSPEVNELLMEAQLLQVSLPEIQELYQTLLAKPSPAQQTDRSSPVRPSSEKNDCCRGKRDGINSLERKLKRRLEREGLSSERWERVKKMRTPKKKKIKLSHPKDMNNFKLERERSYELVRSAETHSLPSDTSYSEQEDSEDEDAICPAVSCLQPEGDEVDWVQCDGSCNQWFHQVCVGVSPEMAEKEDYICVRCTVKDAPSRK
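qHTS format, multiple compound concentrations. Buffer 50 mM HEPES pH 7.5/0.01% Tween-20; 200 nM KDM5BΔAP final; 10 min compound preincubation; substrate-mix levels 12.5 µM peptide, 25 µM α-KG, 0.25 mM NAD⁺; 30 min RT; ΔRFU.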
SNCA viab count: counter-screen for SNCA expression inhibitors: cell viability. 0.12% of 150,000 active. AID 1671193. Potency, µM (top dose mostly 57.1 µM), usual class: cytotoxic. HEK-293-SNCA-luc viability, GF-AFC fluorescence, 24 h; further: nearly all actives have a fitted effect of over 30% in size
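Cytotoxicity counterscreen: after 24 h compound treatment of genome-edited SNCA-luciferase HEK-293 cells, live-cell protease substrate GF-AFC read by fluorescence after 30 min; activity scaled between DMSO (0%) and medium-only (-100%), curves Hill-fitted.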
SNCA expr inh: reduces expression of the alpha-synuclein gene | HEK-293 SNCA-luciferase knock-in, luminescence, 24 h | Potency, µM (series often up to 57.2 µM), hits mostly inhibitors | 0.17% of 140,000 active | AID 1671194; further: nearly all actives have a fitted effect of over 45% in size
IP6K1 inhibitor: blocks human inositol hexakisphosphate kinase 1; Q92551; IP6K1 kinase, ADP-Glo luminescence, 2 h; stronger effect = lower value; activity change, % (series mostly up to about 58 µM); 0.81% of 140,000 active; in the data active means activity change below about -25%
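ADP-Glo luminescence measures ADP made by human IP6K1 during a 2 h RT reaction with ATP/IP6 (mix at 1.3 mM/130 uM); top library doses 57.5 and 19.1 uM final.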
Large screens that a line does not name were inactive; ! = not active in a repeat. Rows were chosen to be rich in hits. Some 2.9% of all compounds tested hit in one or more screens of this group. Unless noted, the call rests on the fitted dose curve; in most records, active means well fitted curve in the direction sought with a large enough effect; inconclusive means small, poorly fitted or top-dose-only effect, or another doubt; inactive means no such curve, though single readings can be large; an effect the other way counts as inactive or inconclusive.

O=C(c1ccn2nccc2c1)N1CCOCC1	KDM5B inh 32µM
COCCNC(=O)c1nc(-c2ccc(F)cc2)c2cnccn12	KDM5B inh 32µM
CN1CC(=O)N(c2ccccc2)Cc2c1ncnc2N1CCc2ccccc2C1	KDM5B inh 25µM
O=C1COCC2(CN1Cc1cccc(OC(F)(F)F)c1)CN(c1ccccn1)C2	KDM5B inh inconclusive, SNCA expr inh inconclusive
COCc1ccc2c(c1)c(OC(C)(C)C(=O)NCC1CC1)nn2Cc1ccccc1	KDM5B inh 32µM
N#CC1CCN(C(=O)c2cc(Br)cn3ccnc23)CC1	KDM5B inh 39.8µM
CCCC(=O)N1Cc2ccccc2CC2(CCN(Cc3cccnc3)C2)C1 (stereo not drawn)	none
O=C(NC1CCN(Cc2ccc(-c3ccsc3)cc2)C1)c1cccc(Cl)c1 (stereo not drawn)	none (no result: KDM5B inh)
O=C(COc1ccc(Cl)cc1)N1CCC(c2n[nH]c(=O)n2Cc2ccc(F)cc2)CC1	none
CCOC(=O)CCCOc1cccn2c(=O)c(-c3cc(C)n(-c4ccccc4C)n3)c(C)nc12	KDM5B inh 32µM
Cc1cccc(OC(C)C(=O)Nc2cc(-c3ccccc3)no2)c1C (stereo not drawn)	none (no result: SNCA viab count, SNCA expr inh, IP6K1 inhibitor)
COc1ccc(CCc2nc3nccc(-c4ccco4)n3n2)cc1OC	none
O=C1NCCCCCCN(C(=O)c2ccco2)[C@H]2C[C@H](C(=O)N3CCN(c4ccccn4)CC3)C[C@@H]12	KDM5B inh 25.1µM
COc1cc(/C=C2\Oc3cc(OS(C)(=O)=O)cc(C)c3C2=O)cc(OC)c1OC	none (no result: SNCA viab count, SNCA expr inh, IP6K1 inhibitor)
CCC(C(=O)NCc1nnc2c(-c3nc(C(C)C)no3)cccn12)c1ccccc1 (stereo not drawn)	KDM5B inh 13µM
COc1cc(C)cc(C(C(=O)O)N2CCN(c3cnccn3)CC2)c1OC (stereo not drawn)	KDM5B inh 28µM
CCN(c1ccc2c(c1)OCO2)C1CN(C(=O)OC(C)(C)C)C1	KDM5B inh 89µM
O=C(c1nc(-c2ccc(F)cc2)c2cnccn12)N1CCCC1	KDM5B inh 31.6µM
COc1ccc(Nc2ccnc(N3CCC(N[S+](=O)([O-])c4ccc(C)cc4)CC3)n2)cc1	SNCA viab count inconclusive (no result: KDM5B inh)
COc1ccccc1Nc1ccnc(N2CCN([S+](=O)([O-])c3cccs3)CC2)n1	SNCA viab count inconclusive (no result: KDM5B inh)
Cc1ccc(CC(=O)NC(C)C(=O)N2CCN(c3ccccn3)CC2)cc1 (stereo not drawn)	KDM5B inh 28µM
CCN1CCN(C(=O)c2ccc3c(c2)n(Cc2cccc(F)c2)c(=O)c2ccnn23)CC1	KDM5B inh 25µM
CC(C)Cn1c(=O)c(C(=O)N2CCN(C(=O)c3cccc(Cl)c3)CC2)nc2cccnc21	none (no result: KDM5B inh)
c1ccc(-c2ccc(Oc3nc(-c4ccccc4)cs3)cc2)cc1	none (no result: SNCA viab count, SNCA expr inh, IP6K1 inhibitor)
CN1CCN(c2ccc(C(=O)Nc3n[nH]c4ccc(Cc5cc(F)cc(F)c5)cc34)c(NC3CCOCC3)c2)CC1	SNCA viab count 27µM!, SNCA expr inh inconclusive (no result: KDM5B inh)
Cc1cc(C)n2nc(C(=O)N3CCC(Cc4cccc(C(N)=O)c4)C3)nc2n1 (stereo not drawn)	none
CCCC(=O)N1C[C@@H]2CCCN3CCC[C@@H]([C@H]23)[C@H]1CCCC(=O)NCC1CC1	KDM5B inh inconclusive
CO[C@@H]1COCC[C@H]1NC1CCN(c2ncc3ccc(F)cc3n2)CC1	KDM5B inh 28µM
Cc1ncccc1C(=O)N[C@@H]1CN(c2ncccn2)C[C@H]1CO	KDM5B inh 20µM
Cc1ccc(C)c(C(O)Cn2ccn3nc(-c4cccs4)cc3c2=O)c1 (stereo not drawn)	KDM5B inh 20µM
CNC(=O)c1ccc(N(Cc2ccc(C)cc2)S(C)(=O)=O)cc1	none (no result: SNCA viab count, SNCA expr inh, IP6K1 inhibitor)
O=C(NCc1cccc(Cl)c1)c1ccc(Cn2ccn3nc4c(c3c2=O)CCCC4)cc1	KDM5B inh inconclusive
CCNC(=O)N1CC(C(=O)NCc2cccc(C)c2)CC(c2ccc(F)c(C)c2)C1 (stereo not drawn)	KDM5B inh inconclusive, SNCA expr inh inconclusive
C(#Cc1nc2ncccc2nc1OCCN1CCCC1)c1ccccc1	SNCA viab count 15µM (no result: KDM5B inh, SNCA expr inh)
CCCCc1ncc(-c2c(-c3ccccc3)ncn2CC2(CO)CCC2)[nH]1	none
CC(C)CNc1ccc2nnc(-c3ccc(F)cn3)n2n1	KDM5B inh 32µM
CN1CC(=O)N(C2CCCNCC2)Cc2c1ncnc2N1CCN(c2ccccn2)CC1 (stereo not drawn)	KDM5B inh 79µM
O=C(CCc1nnn2c1CN(C(=O)c1cccc3[nH]ccc13)CC2)N1CCCC1	KDM5B inh 28µM
O=C(N[C@H](c1cccs1)C1CC(O)C1)c1cccc(-n2cccn2)c1 (stereo partly drawn)	none
Cc1ccc(CNC(=O)Cn2c(N3CCc4ccccc4C3)nc(C)cc2=O)cc1	KDM5B inh 28µM, SNCA viab count inconclusive, SNCA expr inh inconclusive
COc1ccc(C(=O)N2CCC(N3CCCNC3=O)CC2)cc1	none
Cc1noc(-c2ccn3c(CNC(=O)COc4ccc(F)cc4)nnc3c2)n1	KDM5B inh 13µM
COc1ccc(NC(=O)C2CCN(c3cnccn3)CC2)cc1OC	none (no result: SNCA viab count, SNCA expr inh, IP6K1 inhibitor)
CC(C)[C@@H]1C(=O)N(S(C)(=O)=O)[C@@H]2CCN(C(=O)/C=C/CN3CCCCC3)[C@H]21	none (no result: KDM5B inh, SNCA expr inh)
Cc1ccc2c(C(=O)NCc3ccc(Cl)cc3)cnn2c1	KDM5B inh 35µM
Cc1cn2nc(C(=O)NCc3ccc(F)cc3F)cc2c(N2CCCC2)n1	SNCA expr inh inconclusive
O=C(N[C@@H]1CN(c2ncccn2)C[C@H]1CO)c1ccc(F)cc1	KDM5B inh inconclusive
COCCCNC(=O)c1ccc2c(c1)n(Cc1ccc(OC)cc1)c(=O)c1ccnn12	none
Cn1ccc2c(C(=O)NCC3CCC(=O)N3)nc(-c3ccccc3C#N)cc21 (stereo not drawn)	none
Fc1ccc(NC(=S)NCCSc2ccc(Cl)cc2)cc1	none (no result: SNCA viab count, SNCA expr inh, IP6K1 inhibitor)
CCOc1ccc(NC(=O)c2cc3c(N4CCSCC4)nc(C)cn3n2)cc1	KDM5B inh 4µM
CN(C)c1cccc(NC(=O)c2ccc3c(c2)NC(C)(COc2ccccc2)CO3)c1 (stereo not drawn)	KDM5B inh 32µM, SNCA expr inh inconclusive
Cc1c(-c2ccc(F)cc2)[nH]c2ccc(CNC(=O)[C@@H]3CCCO3)cc12	KDM5B inh 28µM
C#CCNC(=O)c1cn2cc(-c3cccc(C(F)(F)F)c3)sc2n1	none (no result: KDM5B inh)
CCCS(=O)(=O)N[C@@H]1CN(c2ncccn2)C[C@H]1CN(C)C	KDM5B inh 28µM
CCCCNC(=O)c1ccc2c(c1)n(Cc1cccc(OC)c1)c(=O)c1ccnn12	KDM5B inh 35µM
COc1cc(-c2ccnc3nc(C4CCCCC4)nn23)cc(OC)c1OC	KDM5B inh 25µM
Cc1ccc(NC(=O)c2ccc(N(Cc3ccccc3)S(C)(=O)=O)cc2)cc1	SNCA viab count 2.82µM
Cc1nc2c(OCC(=O)c3ccccc3)cccn2c(=O)c1-c1cc(C)n(-c2ccccc2)n1	KDM5B inh inconclusive
Cc1ccc(CNC(=O)c2ccc3c(c2)n(Cc2ccccc2)c(=O)c2ccnn23)o1	KDM5B inh 32µM
